According to PubChem BioAssay (NCI):
Where “and” joins values, the source holds several entries; their conditions need not be identical. Identical values can stand only once. This is part of a sample that, as a whole, favours compounds with a hit. Of some 83,000 tested, about 20% had one in any assay.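 48-hour exposure, single concentration, 96-well plates; percent growth endpoint where 0 means no net growth. Active: below 10.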 Calls of active or inactive are those of the source.

Each compound was assayed on NCI/ADR-RES ovarian (assay: NCI-60 one-dose screen, 48 h (100 = growth as untreated, 0 = no growth, -100 = all killed)). Conditions: 10 µM unless noted.
With O=[N+]([O-])c1ccccc1/C=N\Nc1ccccc1 the growth was 73.3% (inactive) and 75.6% (inactive).
In the case of CCN(CC)CCNc1cc(-c2cccc(OC(F)(F)F)c2)nc2ccc(N3CCCC3)cc12, the growth is reported as 9.79% (active) and -16.8% (active) and 25.2% (inactive).
For CC(=O)Nc1cc(S(=O)(=O)O)cc2cc(S(=O)(=O)O)c(N=Nc3ccccc3)c(O)c12, the growth was 107% (inactive) and 105% (inactive).
With CC(C)CNC(=O)c1ccccc1C(=O)NC1(C(=O)NCC(C)C)CCCC1 the growth was 106% (inactive) and 105% (inactive).
For COc1cc2nc(N3CCN(C(=O)C4COc5ccccc5O4)CC3)nc(N)c2cc1OC (stereo unspecified), the growth was 93.9% (inactive) and 97.6% (inactive) and 110% (inactive).
In the case of O=C(Cc1cccc2ccccc12)N/N=C/c1ccc2c(c1)CCC2, the growth is reported as 31% (inactive).
In the case of CC1=C(/C=C/C(C)=C/C=C/C(C)=C/C(=O)O)C(C)(C)CCC1, the growth is reported as 90.9% (inactive) and 95% (inactive).
In the case of O=C(Nc1ccc(Br)cc1)c1cc(Br)ccc1O, the growth is reported as 4.45% (active) and -5.6% (active).
With Cc1cc(-c2ccc(NS(=O)(=O)c3ccccc3)c(C)c2)ccc1NS(=O)(=O)c1ccccc1 the growth was 86.1% (inactive) and 87.3% (inactive).
In the case of O=C(CCl)c1ccc2c(c1)Nc1ccccc1S2, the growth is reported as 94.7% (inactive) and 95.9% (inactive).
For CC1CCCc2sc3nc(NNC(=O)c4cnccn4)n(-c4ccccc4)c(=O)c3c21 (stereo unspecified), the growth was 3.02% (active) and 5.41% (active).
